PubChem BioAssay (Tox21)
Unmarked numbers belong to inactive results. Records with an inconclusive call do not appear. Entries that show only a call come without a potency. The source made the active and inactive calls. Unless noted, calls follow the shape of the dose curve; as a rule, active = well fitted curve in the direction sought with a large enough effect in the repeat runs; inconclusive = weak or mixed curves; inactive = no such curve, though single readings can be large; an effect the other way counts as inactive or inconclusive.

Columns and labels:
[1] = qHTS assay for small molecule agonists of the p53 signaling pathway (AID 651631; calls by dose curve; also: nearly all actives have a fitted effect of over 15% in size)
Outline: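 Testing took place in human colorectal HCT-116 cells with stable p53RE-driven beta-lactamase. After 16 h of compound exposure at 37 °C, a FRET substrate was added and fluorescence recorded 2 h later.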

[2] = qHTS assay for small molecule agonists of the p53 signaling pathway - cell viability (AID 651633; calls by dose curve; also: series mostly up to about 83 µM; nearly all actives have a fitted effect of over 30% in size)
Outline: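 p53RE-bla cells were treated with compound for 16 hours at 37 C. Cytotoxicity was then measured as CellTiter-Glo luminescence after 30 min at room temperature.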

[3] = qHTS assay for small molecules that induce genotoxicity in human embryonic kidney cells expressing luciferase-tagged ATAD5 - cell viability (AID 651634; calls by dose curve; also: nearly all actives have a fitted effect of over 25% in size; also: potency is read from the fitted curve at half-maximal effect)
Outline: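 HEK293T cells expressing luciferase-tagged ATAD5 were exposed to compound or DMSO for 15.5 hr at 37C, 5% CO2. Viability was then read as live-cell protease activity by CellTiter-Fluor fluorescence after 30 min at 37C.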

[4] = qHTS assay to test for compound auto fluorescence at 590 nm (red) in HepG2 cells (AID 720674)
Outline: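 HepG2 cells, 2,000 per well in MEM with 10% FBS, attached overnight at 37 C, then got 23 nL compound or DMSO. After 1 hr at 37 C, 5% CO2, red fluorescence was read at 540/590 nm against Rose Bengal sodium as reference.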

[5] = qHTS assay to test for compound auto fluorescence at 535 nm (green) in HepG2 cells (AID 720675)
[6] = qHTS assay to test for compound auto fluorescence at 460 nm (blue) in HEK293 cells (AID 720678)
Outline: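 HEK293, 2,000 cells/well, 10% dialyzed FBS; attach 4-5 hr 37C; pin compound or DMSO; o/n 37C/5% CO2; fluorescence 405/460 nm; triamterene-equivalent units.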

[7] = qHTS assay to test for compound auto fluorescence at 590 nm (red) in HEK293 cells (AID 720679)
Outline: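 Intensity at 540nm excitation and 590nm emission is reported as Rose Bengal sodium-equivalent autofluorescence. Measurements followed overnight exposure (37C, 5% CO2) of HEK293 cells, 2,000 per well, to 23 nL compound.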

[8] = qHTS assay for small molecules that induce genotoxicity in human embryonic kidney cells expressing luciferase-tagged ATAD5 (AID 651632); also: nearly all actives have a fitted effect of over 15% in size
Outline: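 HEK293T cells carrying a luciferase reporter tagged to ATAD5 were exposed to compound or DMSO vehicle for 16 hr at 37C, 5% CO2. Amplite was added, and after 30 min at room temperature luciferase activity was read as a marker of ATAD5 induction.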

[9] = qHTS assay for small molecule disruptors of the mitochondrial membrane potential - cell viability (AID 720634; calls by dose curve;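 also: human HepG2 liver cancer cells; series mostly up to about 83 µM; nearly all actives have a fitted effect of over 20% in size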)
Outline: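 HepG2 cells seeded overnight at 37 C, then exposed to compound or DMSO for 1 hr at 37 C, 5% CO2. m-MPI dye added, then CellTiter-Glo for 30 min at room temperature; viability read as ATP luminescence.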

[10] = qHTS assay for small molecule disruptors of the mitochondrial membrane potential (AID 720635); also: potency is read from the fitted curve at half-maximal effect
Outline: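 HepG2 cells exposed to compound 1 hr at 37C, then Mito-MPS dye 30 min. Ratio read of aggregate (540/590 nm) versus monomer (490/535 nm) fluorescence.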

Row | Compound | Potency [1] | Potency [2] | Potency [3] | outcome [4] | outcome [5] | outcome [6] | outcome [7] | outcome [8] | Potency [9] | Potency [10] | fluorescence, relative to Rose Bengal [4] | fluorescence, % of fluorescein control [5] | fluorescence, % of triamterene [6] | fluorescence, % of fluorescent control [7]
1 | O=c1[nH]oc2c1CCNC2 | inactive | inactive | inactive | inactive | inactive | inactive | inactive |  |  |  |  |  |  | 
2 | CC[C@@H](CO)NC(=O)[C@@H]1C=C2c3cccc4[nH]cc(c34)C[C@H]2N(C)C1 |  | inactive | inactive | inactive | inactive |  | inactive | inactive | inactive | inactive |  |  |  | 
3 | C#CC(C)(C)O |  | inactive | inactive | inactive | inactive |  | inactive | inactive | inactive |  |  |  |  | 
4 | Cc1ccc2cc(C)ccc2c1 |  | inactive | inactive | inactive | inactive |  | inactive |  | inactive |  |  |  |  | 
5 | O=c1[nH]c2ccccc2o1 |  |  | inactive | inactive | inactive |  | inactive | inactive | inactive | inactive |  |  |  | 
6 | CCCN1CCC[C@@H]2Cc3[nH]ncc3C[C@H]21 |  | inactive | inactive | inactive | inactive | inactive | inactive | inactive | inactive |  |  |  |  | 
7 | C(COCC1CO1)OCC1CO1 (stereo not given) |  | inactive | inactive | inactive | inactive | inactive | inactive | inactive | inactive |  |  |  |  | 
8 | CCOC1Oc2ccc(OS(C)(=O)=O)cc2C1(C)C (stereo not given) |  | inactive | inactive | inactive | inactive | inactive | inactive |  | inactive | inactive |  |  |  | 
9 | BrCC1CO1 (stereo not given) |  | inactive | inactive | inactive | inactive | inactive | inactive | inactive | inactive |  |  |  |  | 
10 | O=[N+]([O-])c1cccc(CCl)c1 |  | inactive | inactive | inactive | inactive | inactive | inactive |  | inactive |  |  |  |  | 
11 | CCOC(=O)COc1ccc(Cl)cc1Cl |  | inactive | inactive | inactive | inactive | inactive | inactive |  | inactive |  |  |  |  | 
12 | O=C(O)C(Cl)Br (stereo not given) |  | inactive | inactive | inactive | inactive | inactive | inactive |  | inactive |  |  |  |  | 
13 | COc1ccc(C=O)cc1O |  | inactive | inactive | inactive | inactive | inactive | inactive | inactive | inactive |  |  |  |  | 
14 | CCCC[N+](=O)[O-] |  | inactive | inactive | inactive | inactive |  | inactive | inactive | inactive |  |  |  |  | 
15 | O=C(NC(O)C(Cl)(Cl)Cl)NC(O)C(Cl)(Cl)Cl (stereo not given) |  | inactive | inactive | inactive | inactive | inactive | inactive | inactive | inactive |  |  |  |  | 
16 | CCCC(C)C1(CC)C(=O)N=C(S)NC1=O (stereo not given) |  | inactive | inactive | inactive | inactive |  | inactive |  | inactive | inactive |  |  |  | 
17 | C=CCN1CC[C@]23CCCC[C@H]2[C@H]1Cc1ccc(O)cc13 |  | inactive | inactive | inactive | inactive | inactive | inactive | inactive |  |  |  |  |  | 
18 | CC[C@@H](CO)NC(=O)[C@@H]1C=C2c3cccc4c3c(cn4C)C[C@H]2N(C)C1 |  | inactive | inactive | inactive | inactive |  | inactive | inactive | inactive |  |  |  |  | 
19 | NNCc1ccccc1 |  | inactive | inactive | inactive | inactive | inactive | inactive |  | inactive | 24.8 µM (active) |  |  |  | 
20 | CCN[C@H](C)Cc1cccc(C(F)(F)F)c1 |  | inactive | inactive | inactive | inactive |  | inactive |  | inactive |  |  |  |  | 
21 | CCCN1CCC[C@@H]2Cc3nc(N)ncc3C[C@H]21 |  | inactive | inactive | inactive | inactive | inactive | inactive |  | inactive |  |  |  |  | 

Row | Compound | Potency [1] | Potency [2] | Potency [3] | outcome [4] | outcome [5] | outcome [6] | outcome [7] | outcome [8] | Potency [9] | Potency [10] | fluorescence, relative to Rose Bengal [4] | fluorescence, % of fluorescein control [5] | fluorescence, % of triamterene [6] | fluorescence, % of fluorescent control [7]
22 | CCOC(=O)C(Cl)Cc1cc(-n2nc(C)n(C(F)F)c2=O)c(F)cc1Cl (stereo not given) |  | inactive | inactive | inactive | inactive | inactive | inactive | inactive |  |  |  |  |  | 
23 | CN(C)CCN(C)C |  |  | inactive | inactive | inactive | inactive | inactive | inactive | inactive |  |  |  |  | 
24 | CON(C)C(=O)Nc1ccc(Br)c(Cl)c1 |  | inactive | inactive | inactive | inactive | inactive | inactive | inactive |  |  |  |  |  | 
25 | CCC1(c2cccc(O)c2)CCCCN(C)C1 (stereo not given) |  | inactive | inactive |  |  |  |  |  | inactive |  | 0.128% [at 18.6 µM] | 0.0413% [at 18.6 µM] | 0.018% [at 18.6 µM] | 0.162% [at 18.6 µM]
26 | CN(C)C1CCCCC1 |  | inactive | inactive | inactive | inactive | inactive | inactive |  | inactive |  |  |  |  | 
27 | CC[C@H](O)C(C[C@H](C)N(C)C)(c1ccccc1)c1ccccc1 |  | inactive | inactive | inactive | inactive | inactive | inactive | inactive | inactive |  |  |  |  | 
28 | NCCOS(=O)(=O)O |  | inactive | inactive | inactive | inactive | inactive | inactive |  | inactive |  |  |  |  | 
29 | C=C(C)[C@H]1CN[C@H](C(=O)O)[C@H]1CC(=O)O |  | inactive |  | inactive | inactive | inactive | inactive | inactive | inactive |  |  |  |  | 
30 | C[C@@H](N)[C@@H](O)c1ccccc1 |  |  |  |  |  |  |  |  | inactive | inactive | -0.248% [at 18.6 µM] | -0.0859% [at 18.6 µM] |  | -0.083% [at 18.6 µM]
31 | NNC(N)=O |  | inactive | inactive | inactive | inactive | inactive | inactive | inactive | inactive |  |  |  |  | 
32 | CCC(=O)c1ccc(Cl)cc1 |  |  | inactive | inactive | inactive | inactive | inactive | inactive | inactive |  |  |  |  | 
33 | ClCCCCCCCl |  |  | inactive | inactive | inactive |  | inactive | inactive | inactive |  |  |  |  | 
34 | O=C(NC(=O)c1c(F)cccc1F)Nc1cc(Cl)c(F)c(Cl)c1F |  | inactive | inactive | inactive | inactive | inactive | inactive | inactive | inactive |  |  |  |  | 
35 | C=C1C[C@@H]2[C@H](CC[C@]3(C)C(=O)CC[C@@H]23)[C@@]2(C)C=CC(=O)C=C12 |  | inactive | inactive | inactive | inactive |  | inactive | inactive | inactive |  |  |  |  | 
36 | O=C(O)c1c(Cl)ccc2cc(Cl)cnc12 |  |  | inactive | inactive | inactive | inactive | inactive | inactive | inactive |  |  |  |  | 
37 | CC(O)CCl (stereo not given) |  | inactive | inactive | inactive | inactive | inactive | inactive |  | inactive |  |  |  |  | 
38 | O=P(O)(O)CN(CP(=O)(O)O)CP(=O)(O)O |  | inactive | inactive |  |  |  |  |  | inactive |  | -0.158% [at 18.6 µM] | -0.0161% [at 18.6 µM] | 0.0178% [at 18.6 µM] | 0.149% [at 18.6 µM]
39 | CNC(=O)Oc1cc(C)c(N(C)C)c(C)c1 |  | inactive | inactive | inactive | inactive | inactive | inactive |  | inactive |  |  |  |  | 
40 | CN1C(=O)COc2c(C(=O)NC3CN4CCC3CC4)cc(Cl)cc21 (stereo not given) |  | inactive | inactive | inactive | inactive | inactive | inactive |  | inactive |  |  |  |  | 
41 | Cc1ccc(S(=O)(=O)N[C@@H](CCCCN)C(=O)CCl)cc1 |  |  | 29.8 µM (active) | inactive | inactive | inactive | inactive |  | inactive |  |  |  |  | 
42 | CCOC(=O)CCl |  | inactive | inactive | inactive | inactive | inactive | inactive | inactive | inactive |  |  |  |  | 
